Assay results reported in PubChem BioAssay (NCATS).
Records with an inconclusive call do not appear. Activity calls are given as the source filed them. Unless noted, calls come from the whole dose curve; as a rule, active = well fitted curve in the direction sought with a large enough effect; inconclusive = small, poorly fitted or top-dose-only effect, or another doubt; inactive = no such curve, though single readings can be large; an effect the other way counts as inactive or inconclusive.

Tests used:
[1] = qHTS of Trypanosoma Brucei Inhibitors: LOPAC Validation (AID 624147); note: potency is the fitted concentration of half-maximal effect
Outline: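 Enzyme and substrate buffer are dispensed first and compound is pin-transferred. ADP at 130 uM final then starts the reaction, which runs 45 min at room temperature. Detection reagent is added for 10 min before luminescence is imaged.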

[2] = biological target: Glucagon-like peptide 1 receptor (Homo sapiens) (UniProt P43220); test: qHTS of GLP-1 Receptor Agonists: LOPAC Validation (AID 624148);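 note: luminescence from a luciferase reporter switched on by cAMP; 0% is about no effect; higher luminescence signal means agonism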
Outline: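 Agonism scored as increased luciferase luminescence driven by cAMP in HEK293 clones carrying GLP-1R. Cells settled 12 hours, received compound for 4-6 hr at 37 deg C, 5% CO2, and were read after 12 min detection reagent at RT.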

[3] = qHTS of Nrf2 Activators: LOPAC Validation (AID 624149); note: 0% is about no effect
Outline: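 AREc32_Fluc cells, 1000/well, OPTI-MEM + 5% FBS, o/n 37 deg C 5% CO2; compound pin-transfer, 24 hr 37 deg C; Steady-Glo 30 min RT, luminescence read.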

[4] = HTS Assay for Allosteric Antagonists of the Human D2 Dopamine Receptor: Hit Validation in HTRF (AID 624455); note: potency is the fitted concentration of half-maximal effect
Outline: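 HTRF read-out; cells stably expressing D1 receptor; hits scored for inhibition of D1-mediated response. Primary screen: calcium flux, force-coupled inducible Hek293 Trex D2 line, antagonism vs EC80 dopamine.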

[5] = biological target: Glutaminase kidney isoform, mitochondrial (Homo sapiens) (UniProt O94925); test: qHTS for Inhibitors of Glutaminase (GLS): LOPAC Validation (AID 624146); note: nearly all actives have a fitted effect of over 60% in size; note: potency is the fitted concentration of half-maximal effect
Outline: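 Enzyme dispensed in phosphate buffer (45 mM, pH 8.2, 0.02% Tween-20), compounds pinned in, then 1 mM L-glutamine solution and the glutamate oxidase–HRP–Amplex Red mix added; fluorescence read immediately and again after 30 min at room temperature.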

[6] = qHTS assay for small molecule activators of the p53 signaling pathway (AID 651743; active = well fitted activation curve with a large enough effect in the signal ratio, not every such curve was filed as active; the % refers to the signal ratio; note: series mostly up to about 92 µM; % of control where 0% means no effect); conditions: HCT-116 p53RE-bla, beta-lactamase FRET ratio, 16 h; active compounds read high
Outline: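 A beta-lactamase reporter under p53 response element control, stably carried by HCT-116 cells, reported pathway activation. Test compounds were applied for 16 hours at 37 C, and fluorescence was measured 2 hours after adding the B/G FRET substrate.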

[7] = qHTS assay for small molecule activators of the nuclear factor-kappa B (NF-kB) signaling pathway (AID 651749; active = well fitted activation curve with a large enough effect in the signal ratio; the % refers to the signal ratio; note: series mostly up to about 77 µM; % of control where 0% means no effect); conditions: NF-kB-bla ME-180 cells, beta-lactamase FRET ratio, 16 h; active compounds read high
Outline: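 FRET-based beta-lactamase detection in ME-180 cells reports NF-kB response-element-driven transcription following overnight (16 hr) compound treatment.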

[8] = qHTS assay for environmental chemicals that activate the Aryl hydrocarbon Receptor (AhR) signaling pathway (AID 651777); conditions: 1A2-DRE human hepatoma cells, luciferase, 24 h; active compounds read high; note: % of control where 0% means no effect; nearly all actives have a fitted effect of over 15% in size
Outline: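 1A2-DRE human hepatoma reporter line; 1,200 cells/well; cmpd or DMSO 24 h, 37 C/5% CO2; One-Glo 30 min RT; luciferase lum.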

[9] = biological target: Peroxisome proliferator-activated receptor alpha (Homo sapiens) (UniProt Q07869); test: qHTS assay for small molecule agonists of the peroxisome proliferator-activated receptor alpha (PPARalpha) signaling pathway (AID 651778); conditions: PathHunter PPARalpha complementation, chemiluminescence, 6 h; max response: active compounds read high; note: % of control where 0% means no effect
Outline: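 Chemiluminescence from complemented enzyme reported PPARalpha activation in cells after 6 hr of compound treatment at 37 C. The detection reagent was incubated for 60 min at room temperature, and compounds were scored as agonists.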

[10] = biological target: Tumor susceptibility gene 101 protein (Homo sapiens) (UniProt Q99816); test: qHTS Assay for Iinhibitors of HIV-1 Budding by Blocking the Interaction of PTAP/TSG101: Hit Validation (AID 651600); note: % is set by controls: 0 for no effect and ±100 for the full control effect; nearly all actives have a fitted effect of over 70% in size
Outline: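 Displacement of a FITC-labeled PTAP-motif peptide (50 nM) from the Tsg101 binding domain (10 uM) was monitored by fluorescence polarization after a 20 min room-temperature incubation.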

Chain of Glutaminase kidney isoform, mitochondrial (Homo sapiens) (O94925 whole entry, looked up, canonical isoform): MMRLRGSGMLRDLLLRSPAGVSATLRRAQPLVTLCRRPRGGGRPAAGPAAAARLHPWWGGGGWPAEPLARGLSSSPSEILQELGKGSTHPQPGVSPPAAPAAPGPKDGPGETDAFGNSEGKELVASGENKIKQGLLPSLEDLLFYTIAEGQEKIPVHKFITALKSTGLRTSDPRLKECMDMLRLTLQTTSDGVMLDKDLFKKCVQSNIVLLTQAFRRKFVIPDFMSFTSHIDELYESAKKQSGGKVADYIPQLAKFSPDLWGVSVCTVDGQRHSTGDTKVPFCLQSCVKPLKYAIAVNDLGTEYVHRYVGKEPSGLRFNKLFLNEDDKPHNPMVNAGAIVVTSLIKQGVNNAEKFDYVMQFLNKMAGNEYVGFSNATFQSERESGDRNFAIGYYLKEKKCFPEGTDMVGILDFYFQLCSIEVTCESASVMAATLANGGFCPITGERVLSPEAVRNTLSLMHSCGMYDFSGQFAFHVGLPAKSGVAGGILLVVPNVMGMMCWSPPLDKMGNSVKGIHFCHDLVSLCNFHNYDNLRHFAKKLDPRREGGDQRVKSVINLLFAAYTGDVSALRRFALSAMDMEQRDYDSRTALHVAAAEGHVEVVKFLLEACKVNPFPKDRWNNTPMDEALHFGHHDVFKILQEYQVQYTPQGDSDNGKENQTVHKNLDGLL
Chain of Glucagon-like peptide 1 receptor (Homo sapiens) (P43220 whole entry, looked up): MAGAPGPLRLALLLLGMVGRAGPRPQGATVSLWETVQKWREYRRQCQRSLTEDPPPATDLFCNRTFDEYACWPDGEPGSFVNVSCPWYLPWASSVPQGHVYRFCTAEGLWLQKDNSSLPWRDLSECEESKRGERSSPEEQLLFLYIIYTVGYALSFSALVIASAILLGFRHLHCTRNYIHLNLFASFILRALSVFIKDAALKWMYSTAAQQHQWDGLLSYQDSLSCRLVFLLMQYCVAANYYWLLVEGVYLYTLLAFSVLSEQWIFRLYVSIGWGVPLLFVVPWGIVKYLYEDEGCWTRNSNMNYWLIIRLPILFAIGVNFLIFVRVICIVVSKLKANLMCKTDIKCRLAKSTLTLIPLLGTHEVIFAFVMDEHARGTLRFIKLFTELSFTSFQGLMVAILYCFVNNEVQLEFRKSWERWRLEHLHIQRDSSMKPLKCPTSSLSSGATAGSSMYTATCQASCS
Chain of Peroxisome proliferator-activated receptor alpha (Homo sapiens) (Q07869 whole entry, looked up): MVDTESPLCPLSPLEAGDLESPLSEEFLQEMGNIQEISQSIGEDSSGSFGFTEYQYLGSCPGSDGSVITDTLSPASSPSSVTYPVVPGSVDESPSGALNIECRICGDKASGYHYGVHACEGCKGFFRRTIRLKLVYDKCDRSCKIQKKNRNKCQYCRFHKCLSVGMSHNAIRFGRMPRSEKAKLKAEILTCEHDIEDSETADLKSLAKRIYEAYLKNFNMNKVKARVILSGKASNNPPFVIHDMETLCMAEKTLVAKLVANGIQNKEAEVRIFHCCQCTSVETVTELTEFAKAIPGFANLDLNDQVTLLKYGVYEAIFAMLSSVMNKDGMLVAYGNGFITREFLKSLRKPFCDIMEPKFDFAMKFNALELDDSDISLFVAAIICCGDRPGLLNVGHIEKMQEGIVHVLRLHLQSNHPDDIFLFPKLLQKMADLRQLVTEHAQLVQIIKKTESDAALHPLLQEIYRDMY
Chain of Tumor susceptibility gene 101 protein (Homo sapiens) (Q99816 whole entry, looked up, the tested form may be a part): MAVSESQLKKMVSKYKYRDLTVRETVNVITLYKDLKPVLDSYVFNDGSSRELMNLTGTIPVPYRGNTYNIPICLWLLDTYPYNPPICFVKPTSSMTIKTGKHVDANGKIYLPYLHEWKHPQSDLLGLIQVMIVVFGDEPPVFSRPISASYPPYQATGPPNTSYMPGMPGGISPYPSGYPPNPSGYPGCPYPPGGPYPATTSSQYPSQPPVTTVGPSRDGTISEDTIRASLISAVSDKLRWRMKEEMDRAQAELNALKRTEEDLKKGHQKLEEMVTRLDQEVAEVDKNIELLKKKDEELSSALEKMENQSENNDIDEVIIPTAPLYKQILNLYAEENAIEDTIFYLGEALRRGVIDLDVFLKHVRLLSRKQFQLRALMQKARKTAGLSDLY

CN1CCc2cc(Cl)c(O)cc2[C@@H](c2ccccc2)C1
inactive: Potency [1] | Potency [2] | Potency [3]

N#Cc1cc([N+](=O)[O-])c2sc(C(N)=O)[n+]([O-])c2c1
inactive: Potency [1] | Potency [2] | Potency [3] | Potency [4]

O=c1oc(Cl)c(Cl)c2ccccc12
inactive: Potency [5] | Potency [1] | Potency [2] | Potency [4]

CC1=C(/C=C/C(C)=C/C=C/C(C)=C\C(=O)O)C(C)(C)CCC1
inactive: Potency [5] | Potency [1] | Potency [2] | Potency [3] | Potency [4] | activation [6] -4.89% | activation [7] -1.8% | activation [8] 6.61% | max response [9] 0.529%

N=C(N)c1ccccc1
inactive: Potency [5] | Potency [1] | Potency [2] | Potency [3] | Potency [4]

COc1ccc(CCn2nnnc2C2(c3ccc(C)cc3)CC2)cc1
inactive: Potency [5] | Potency [1] | Potency [2] | Potency [3] | Potency [4]

CC(C)NCC(O)COc1ccc(CC(N)=O)cc1 (configuration not stated)
inactive: Potency [5] | Potency [2]

S=C(S)N1CCCC1
inactive: Potency [2] | Potency [4]
active: Potency [5] 12.6 µM | Potency [1] 23.9 µM

CC[n+]1c(/C=C/C=C2/N(C)c3ccccc3C2(C)C)sc2ccccc21
active: Potency [5] 11.2 µM
inactive: Potency [2] | Potency [3]

CN(C)CCCc1cc(C(=O)Nc2ccc(-c3ccncc3)cc2)ccc1O
inactive: Potency [5] | Potency [1] | Potency [3]

CC(C)NC[C@H](O)COc1cccc2ccccc12
inactive: Potency [5] | Potency [2] | Potency [3] | Potency [4]

O=C(O)/C=C/c1ccc(O)c(O)c1
inactive: Potency [2] | Potency [4]
active: Potency [5] 2 µM

N=S(=O)(O)Cc1noc2ccccc12
inactive: Potency [5] | Potency [1] | Potency [2] | Potency [4]

Nc1ncnc2c1c(-c1ccc(Oc3ccccc3)cc1)cn2C1CCCC1
inactive: Potency [1] | Potency [2] | Potency [3] | Potency [4]

Cc1nc2n(c(=O)c1CCN1CCC(c3noc4cc(F)ccc34)CC1)CCCC2O (configuration not stated)
inactive: Potency [5] | Potency [1] | Potency [2] | Potency [4]

Nc1nc2c(cnn2CCc2ccccc2)c2nc(-c3ccco3)nn12
inactive: Potency [5] | Potency [1] | Potency [2] | Potency [4]

Cc1ccccc1/C=C/C1=NCCN1
inactive: Potency [5] | Potency [1] | Potency [2] | Potency [4]

CC(C)(C)c1ccc(/C=C/C(=O)Nc2ccc3c(c2)OCCO3)cc1
inactive: Potency [5] | Potency [1] | Potency [2] | Potency [4]

COc1cc([C@@H]2c3cc4c(cc3[C@H](O)C3COC(=O)[C@@H]32)OCO4)cc(OC)c1OC (some centres not stated)
inactive: Potency [2] | Potency [3] | Potency [4]

O=c1ccc2c(OCCCCc3ccccc3)c3ccoc3cc2o1
inactive: Potency [5] | Potency [1] | Potency [2] | Potency [3] | Potency [4]

C=CCNc1ncnc2ccc(Br)cc12
inactive: Potency [5] | Potency [1] | Potency [2] | Potency [3] | Potency [4]

Cn1cc(C(=O)OCC2CCN(CCNS(C)(=O)=O)CC2)c2ccccc21
inactive: Potency [5] | Potency [1] | Potency [2] | Potency [4]

CN(C)CCC(c1ccc(Br)cc1)c1ccccn1 (configuration not stated)
inactive: Potency [1] | Potency [2] | Potency [3] | Potency [4]

[Li+]
inactive: Potency [5] | Potency [1] | Potency [2] | Potency [4]

C[C@](Cc1ccc(O)c(O)c1)(NN)C(=O)O
active: Potency [5] 1.58 µM
inactive: Potency [2] | Potency [3]

NC1(C(=O)O)CC1
inactive: Potency [5] | Potency [1] | Potency [2] | Potency [4]

CN1CCCC1CCOC(C)(c1ccccc1)c1ccc(Cl)cc1 (configuration not stated)
inactive: Potency [5] | Potency [1] | Potency [2] | Potency [3] | outcome [10]

CN1CC(O)C(O)C(O)C1CO (configuration not stated)
inactive: Potency [5] | Potency [1] | Potency [2] | Potency [3] | Potency [4]

C[C@@H](NCCc1ccc(O)cc1)[C@@H](O)c1ccc(O)cc1
inactive: Potency [1] | Potency [3] | Potency [4]

Cn1cc(C(F)(F)F)nc1-c1ccc(OCC(O)CNCCOc2ccc(O)c(C(N)=O)c2)cc1 (configuration not stated)
inactive: Potency [1] | Potency [2] | Potency [3]

COC(=O)[C@H](NC(=O)c1cc(-c2ccccc2)nc2ccccc12)c1ccccc1
inactive: Potency [5] | Potency [1] | Potency [3] | Potency [4]

C[C@H](O)C(=O)C1=Nc2c(nc(N)[nH]c2=O)NC1
inactive: Potency [1] | Potency [2]

CCCCCCCC/C=C\CCCCCCCC(=O)NCCc1ccc(O)c(O)c1
active: Potency [4] 0.651 µM
inactive: Potency [1] | Potency [2]

CC[C@@H]1Cc2cc(O)ccc2C2=C1c1ccc(O)cc1C[C@H]2CC
active: Potency [5] 0.794 µM
inactive: Potency [1] | Potency [2] | max response [9] -2.38%

CCCCOc1cc(CC2CNC(=O)N2)ccc1OC (configuration not stated)
inactive: Potency [5] | Potency [1] | Potency [2] | Potency [3] | Potency [4]

CN1Cc2sccc2C(c2ccc(O)c(O)c2)C1 (configuration not stated)
inactive: Potency [1] | Potency [2] | Potency [3]
